{"source": "PubChem BioAssay AID1117353", "about": "(Cheminformatics & Chemogenomics Research Group (CCRG), …, 2015)", "note": "Values without a mark were called inactive. Cut-off read from the data, not from the text of the source: active = inhibition above about 50%; inactive = the rest.", "data": [{"biological_target": "Vascular endothelial growth factor receptor 2 (Homo sapiens) (UniProt P35968)", "sequence (P35968 whole entry, looked up)": "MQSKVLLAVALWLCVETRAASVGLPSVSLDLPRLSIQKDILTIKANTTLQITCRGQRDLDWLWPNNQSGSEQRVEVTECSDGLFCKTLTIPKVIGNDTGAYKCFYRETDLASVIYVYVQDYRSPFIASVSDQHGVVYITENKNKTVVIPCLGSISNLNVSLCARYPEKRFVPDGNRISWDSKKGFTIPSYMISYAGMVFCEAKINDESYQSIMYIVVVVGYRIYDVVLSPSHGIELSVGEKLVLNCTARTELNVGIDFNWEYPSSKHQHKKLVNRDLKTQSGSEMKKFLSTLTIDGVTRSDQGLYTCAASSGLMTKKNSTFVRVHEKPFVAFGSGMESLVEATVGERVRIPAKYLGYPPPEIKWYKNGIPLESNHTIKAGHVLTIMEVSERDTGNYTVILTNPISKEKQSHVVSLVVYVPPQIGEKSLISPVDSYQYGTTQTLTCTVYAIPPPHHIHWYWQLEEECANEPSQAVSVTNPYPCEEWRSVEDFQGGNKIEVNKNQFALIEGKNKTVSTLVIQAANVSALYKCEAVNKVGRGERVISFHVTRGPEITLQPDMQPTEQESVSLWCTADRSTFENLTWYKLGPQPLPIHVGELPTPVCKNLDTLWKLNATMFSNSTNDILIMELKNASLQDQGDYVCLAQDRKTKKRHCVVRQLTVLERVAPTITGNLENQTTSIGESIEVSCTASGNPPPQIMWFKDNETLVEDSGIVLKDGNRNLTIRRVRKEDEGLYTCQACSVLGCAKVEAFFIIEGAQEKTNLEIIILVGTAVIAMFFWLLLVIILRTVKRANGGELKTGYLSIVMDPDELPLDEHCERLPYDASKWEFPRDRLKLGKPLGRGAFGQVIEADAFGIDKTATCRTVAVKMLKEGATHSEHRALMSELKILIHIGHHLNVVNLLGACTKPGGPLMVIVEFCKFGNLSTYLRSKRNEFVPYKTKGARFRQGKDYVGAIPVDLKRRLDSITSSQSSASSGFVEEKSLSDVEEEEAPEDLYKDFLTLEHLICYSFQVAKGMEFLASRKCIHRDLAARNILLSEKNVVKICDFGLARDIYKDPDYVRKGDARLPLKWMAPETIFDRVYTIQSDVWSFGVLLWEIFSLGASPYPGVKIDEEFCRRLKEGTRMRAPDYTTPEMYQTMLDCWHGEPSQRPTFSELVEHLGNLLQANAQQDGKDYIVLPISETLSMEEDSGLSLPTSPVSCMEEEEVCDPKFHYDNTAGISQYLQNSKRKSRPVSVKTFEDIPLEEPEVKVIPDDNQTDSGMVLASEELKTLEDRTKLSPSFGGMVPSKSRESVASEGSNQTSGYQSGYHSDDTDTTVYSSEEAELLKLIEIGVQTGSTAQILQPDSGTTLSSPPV", "assay": "VEGFR2 inhibitors, primary assay, biochemical, Homo sapiens, LANCE Ultra TR-FRET, NPC library (AID 1117353)", "settings": "LANCE Ultra TR-FRET kinase assay; at 20 µM (top of the series)", "units": {"inhibition": "%"}, "values": [{"compound": "CC(C)(C)C(=O)OCOP(=O)(COCCn1cnc2c(N)ncnc21)OCOC(=O)C(C)(C)C", "inhibition": -10.9}, {"compound": "CC[C@@]1(O)C(=O)OCc2c1cc1n(c2=O)Cc2c-1nc1ccccc1c2/C=N/OC(C)(C)C", "inhibition": 18.1}, {"compound": "CCc1nc(N)nc(N)c1-c1ccc(Cl)cc1", "inhibition": 17}, {"compound": "[O-][n+]1ccccc1SSc1cccc[n+]1[O-]", "inhibition": -17.4}, {"compound": "CCCOc1ccc2nc(NC(=O)OC)[nH]c2c1", "inhibition": 10.2}, {"compound": "CC[C@]1(O)C[C@H]2CN(CCc3c([nH]c4ccccc34)[C@@](C(=O)OC)(c3cc4c(cc3OC)N(C=O)[C@H]3[C@@](O)(C(=O)OC)[C@H](OC(C)=O)[C@]5(CC)C=CCN6CC[C@]43[C@@H]65)C2)C1", "inhibition": -11.3}, {"compound": "Cc1ccc2nc(N)[nH]c(=O)c2c1Sc1ccncc1", "inhibition": -56.2}, {"compound": "COC(=O)Nc1nc2ccc(S(=O)c3ccccc3)cc2[nH]1", "note": "(centres undefined)", "inhibition": 8.1}, {"compound": "O=C(O)c1ccc(-n2nc(-c3ccccc3O)nc2-c2ccccc2O)cc1", "inhibition": -16.1}, {"compound": "Cc1nc2ccc(CN(C)c3ccc(C(=O)N[C@@H](CCC(=O)O)C(=O)O)s3)cc2c(=O)[nH]1", "inhibition": 7.13}, {"compound": "CCCCCCCCCCCCCCCC[n+]1ccccc1", "inhibition": -114}, {"compound": "CC(C)C[C@H](NC(=O)[C@H](Cc1ccccc1)NC(=O)c1cnccn1)B(O)O", "inhibition": 19}, {"compound": "CC(C)(C)C1CCC(CC2=C(O)c3ccccc3C(=O)C2=O)CC1", "note": "(centres undefined)", "inhibition": -21.1}, {"compound": "CN(C)c1ccc2nc3ccc(=[N+](C)C)cc-3sc2c1", "inhibition": -6.83}]}]}
